Several values for one entry are separate records, joined by “and”; a condition that tells them apart may be missing. Equal entries are not always repeated. About 83,000 compounds went through this panel and 20% of them were active in at least one assay; those are over-represented in the sample as a whole.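 Activity criterion: percent growth below 10, measured after cells in 96-well plates were exposed to a single compound concentration for 48 hours.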 Unmarked numbers belong to inactive results. Activity calls are given as the source filed them.

In the assay the test system is MDA-MB-468 breast. In words: NCI-60 one-dose screen, 48 h (100 = growth as untreated, 0 = no growth, -100 = all killed). As to conditions: 10 µM unless noted.
For the molecule `CN1C(=O)/C(=C/c2ccc(C(=O)Nc3ncc(Cc4ccccc4Cl)s3)cc2)SC1=S`, the growth was 40.3%.

As for `COc1ccc(/C=C/C(=O)c2nnn(-c3ccc(Br)cc3)c2C)cc1OC`, the growth was 46.9%.

Take `Cc1ccc(C(=O)/C(=C/c2ccc([N+](=O)[O-])cc2)SCc2ccc(Cl)cc2)cc1`: the growth is 72.9%.

In the case of `Nc1c(C(=O)Nc2ccccc2C(F)(F)F)sc2nc3c(cc12)CCC3`, the growth was 104%.

As for `COc1cc2c(cc1O)CCc1cc(O)cc(OC)c1-2`, the growth is 98%.

As for `CCN1C2CCC1/C(=C\c1ccc(F)cc1)C(=O)/C2=C/c1ccc(F)cc1`, the growth is 11.1%.

Take `CCCCCOc1ccc(/C=N/Nc2cc(C)nc3ccc(Br)cc23)cc1`: the growth is -15.1% (active).

Regarding `CC1CCCCN1S(=O)(=O)c1ccc(CN=C=S)cc1` (stereo unspecified), the growth is 17.4%.

On to `Cc1cc2nc3[nH]c4ccccc4c3nc2cc1C`, for which the growth is 97.5%.

For the molecule `CN1CCN(CCCn2c(=O)c3sc4ncccc4c3n3nnc(-c4ccccc4)c23)CC1`, the growth is -62% (active).

`COc1cc(-c2nc(-c3ccccc3)[nH]c2-c2ccnc(NCCCNS(=O)(=O)c3ccc(C(F)(F)F)cc3)n2)ccc1Cl`: the growth is 14% and 41.9%.

For `ClCC1(Cn2cnc3c(Cl)nc(Cl)nc32)COC1`, the growth is 19.4%.

`O=C1c2cccnc2C(=O)c2c1c(C(=O)NCCCN1CCCCC1)c1ccccn21`: the growth is -73.9% (active).

For `CN(C)C(C)(C)CC(C)(C)C`, the growth is 116%.

Take `N#CC1C(=O)SC2c3ccccc3C(=O)c3ccccc3C12` (stereo unspecified): the growth is 89.4%.

Regarding `COc1cc(Cn2cc(F)c(=O)[nH]c2=O)cc(OC)c1`, the growth was 106% [50 µM].

As for `O=C1Nc2ccccc2C2c3cccn3-c3ccccc3N12` (stereo unspecified), the growth is 47.8%.

Turning to `COc1cc2nccc(Oc3ccc(NC(=O)C4(C(=O)Nc5ccc(F)cc5)CC4)cc3)c2cc1OC`, the growth was 33.6%.

Consider `O=C1Nc2ccccc2/C1=N/N=C/c1c[nH]c2ccccc12`, for which the growth was 84.8%.

With `CCCCOc1nc2ccc(OC)cc2cc1-c1cc(-c2ccc(Cl)cc2)nc(-c2ccc(Cl)cc2)c1`, the growth is 95.2%.

Turning to `O=c1[nH]c(CNc2ccc(NCc3c(-c4ccccc4)no[n+]3[O-])cc2)nc2c1cnn2-c1ccccc1`, the growth was 33.2%.

Consider `CC(C)=CCC[C@](C)(O)[C@H]1CC[C@]2(C)[C@@H]1CC[C@@H]1[C@@]3(C)C/C(=C/c4ccccc4)C(=O)C(C)(C)[C@@H]3CC[C@]12C`, for which the growth is 94.7%.

As to `Cc1[nH]c(-c2nc3ccccc3[nH]2)c(C)c1C(=O)N1CCOCC1`, the growth is 91.6%.

As for `CCN(Cc1ccc(Cl)c(Cl)c1)c1ccc2nc(N)nc(N)c2c1C`, the growth is -84.2% (active).

As for `O=C1C(=O)c2ccccc2C(O)=C1CCCc1ccc(Oc2ccccc2)cc1`, the growth is 44.7%.

On to `COc1ccc(/C=N/NC(=O)c2c(N)nn(C)c2Nc2ccccc2)cc1`, for which the growth was -1.26% (active).

The values are drawn from PubChem BioAssay (NCI).
